SMN2 splice up = enhancers of SMN2 splice variant expression; actives 2.8% (n = 210,000); Potency, µM (series often up to 46.1 µM), for the others: at the top dose activity change, positive = activation, usual class: activators; HEK293 SMN2-luciferase splicing reporter, luminescence, 30-36 h; AID 1458; also: % of control where 0% means no effect; nearly all actives have a fitted effect of over 55% in size
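HEK293 cells carry an SMN2 […]–luciferase reporter in which exon 7 inclusion puts luciferase in frame. Cells were plated 10-12 h before compound addition, then incubated 30-36 h at 37C. ONE-Glo luminescence was read; sodium butyrate at 4.5 mM final served as control.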
ELG1 repair inh = ELG1-dependent DNA repair inhibition; actives 2.3% (n = 330,000); AID 504467; Potency, µM (top dose mostly 46.1 µM), for the others: at the top dose activity change, negative = inhibition, actives largely listed as inhibitors; HEK293T ELG1-luciferase reporter, luminescence, 16 h; DNA damage induced by 5-fluorouridine; also: % is scaled to controls: 0 for no effect and ±100 for the full control effect; nearly all actives have a fitted effect of over 55% in size
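Step one: seed 2,000 cells per well. Step two: pin-transfer compound or DMSO alongside 5-fluorouridine. Step three: incubate 16 hr, 37 °C, 5% CO2. Step four: add ONE-Glo, wait 30 min, read luminescence.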
NPC1 promoter act = NPC1 promoter activation; actives 2.4% (n = 320,000); Potency, µM (doses to about 9.22 µM), for the others: at the highest dose activation, usual class: activators; AID 485313; Huh7 NPC1 promoter luciferase reporter, 24 h; also: % of control where 0% means no effect; nearly all actives have a fitted effect of over 60% in size
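Stably transfected Huh7 (NPC1 promoter→luciferase), 1500 cells/well in Opti-MEM + 10% FBS, 2 h settle, then compound 24 h at 37 °C. Luminescence after 10 min with Amplite reagent.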
FLuc counter = firefly luciferase modulation, counter-screen for miR-21 project; Potency, µM (highest dose often 57.5 µM), inactives show top-dose activity change, negative = inhibition, hits mostly inhibitors; actives 6.9% (n = 360,000); purified FLuc, Km substrates, luminescence inhibition; P08659; AID 588342;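 also: plate controls were vehicle for no effect and reference inhibitor for full effect; nearly all actives have a fitted effect of over 55% in size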
Target sequence (P08659 whole entry, looked up): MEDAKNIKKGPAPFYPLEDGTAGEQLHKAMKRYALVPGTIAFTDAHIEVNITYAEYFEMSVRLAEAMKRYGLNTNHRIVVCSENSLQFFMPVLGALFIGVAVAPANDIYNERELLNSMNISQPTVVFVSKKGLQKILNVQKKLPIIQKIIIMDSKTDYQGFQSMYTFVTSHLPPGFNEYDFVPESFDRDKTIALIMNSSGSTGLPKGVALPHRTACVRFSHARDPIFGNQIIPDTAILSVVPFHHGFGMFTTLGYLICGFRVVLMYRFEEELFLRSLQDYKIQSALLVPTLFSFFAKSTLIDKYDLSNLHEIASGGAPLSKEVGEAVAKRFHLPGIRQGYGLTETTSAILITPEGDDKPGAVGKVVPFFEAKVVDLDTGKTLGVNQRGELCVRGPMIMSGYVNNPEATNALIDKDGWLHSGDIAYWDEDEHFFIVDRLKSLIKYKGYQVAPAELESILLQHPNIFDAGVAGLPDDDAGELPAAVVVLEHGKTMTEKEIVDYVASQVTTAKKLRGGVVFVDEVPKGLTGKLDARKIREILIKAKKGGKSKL
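Purified P. pyralis luciferase, 10 nM final, with Km-level 10 uM D-luciferin and 10 uM ATP in 50 mM Tris acetate pH 7.5, 10 mM Mg acetate, 0.01% Tween-20, 0.05% BSA; 6-point qHTS titration about 60 µM downward; luminescence read.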
ELG1 genotox = induces genotoxicity in HEK293T cells with luciferase-tagged ELG1; Potency, µM (top dose mostly 46 µM), inactives show at the top dose activity change, positive = activation, actives largely listed as activators; actives 1.3% (n = 330,000); AID 504466; HEK293T ELG1-luciferase reporter, luminescence, 16 h; also: % of control where 0% means no effect; nearly all actives have a fitted effect of over 60% in size
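Cells (2,000/well) expressing the ELG1-luciferase fusion are dosed by pin tool and kept 16 hr at 37 °C, 5% CO2. Signal comes from ONE-Glo luciferase reagent after 30 min at room temperature.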
Rab9 promoter act = activates the Rab9 promoter | Huh7 Rab9 promoter-luciferase reporter, luminescence, 24 h | Potency, µM (titrated, usually from 9.22 µM), for the others: at the top dose activation, negative = inhibition, usual class: activators | actives 2.8% (n = 320,000) | AID 485297; also: % of control where 0% means no effect; nearly all actives have a fitted effect of over 60% in size
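Stable Rab9-luc Huh7, 1500 cells/well, 2 h settle; cmpd in DMSO, 24 h, 37 °C/5% CO2; luciferase reagent 10 min RT; luminescence.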
* hit, by the source's call; ? = inconclusive; · = not tested or not shown; [ ] = remark or other dose. Sampled rows, rich in hits. Any-hit rate of the full collection: about 9.4%. Calls follow the shape of the dose curve; as a rule, active = well fitted curve in the direction sought with a large enough effect; inconclusive = small, poorly fitted or top-dose-only effect, or another doubt; inactive = no such curve, though single readings can be large; an effect the other way counts as inactive or inconclusive. Potency is read from the fitted curve at half-maximal effect.

SMILES	SMN2 splice up	ELG1 repair inh	NPC1 promoter act	FLuc counter	ELG1 genotox	Rab9 promoter act
CCC(=O)N1CCc2cc(Br)cc(S(=O)(=O)N3CCC(C(=O)NC(C)(C)C)CC3)c21	-9%	7.3µM*	-1%	2%	-4%	-1%
Cc1ccc(C(=O)N2CCN(c3ncnc4c(-c5ccccc5)nsc34)CC2)cc1	-25%	6%	-4%	-14%	-1%	-11%
O=C(c1ccc2nc(N3CCOCC3)sc2c1)N1CCCC1	-15%	?	1%	3%	14%	2%
CN(C)c1ccc(C(=O)NN2C(=O)c3ccccc3C2=O)cc1	·	12%	-2%	-12%	0%	-2%
CCC(CC)C(=O)Nc1cc(-c2nc3cccnc3s2)ccc1C	·	·	·	12µM*	·	·
Cc1ccc(CNS(=O)(=O)c2cc3c(cc2Cl)NC(=O)CO3)o1	·	·	·	6%	·	·
COc1ccc(NCC(=O)N/N=C/C=C\c2ccccc2)cc1	38%	14%	-4%	?	-2%	2%
COc1ccc(OC)c(NC(=O)CN2C(=O)COc3ccc(S(=O)(=O)NC4CCCC4)cc32)c1	·	·	·	-7%	·	·
CCc1ccc2c(c1)c(=O)c(C(=O)c1ccc(C)cc1)cn2CC(=O)Nc1ccc2c(c1)OCCO2	10%	·	·	0%	·	·
COc1cc(S(=O)(=O)NCCc2c(C)[nH]c3ccc(C)cc23)ccc1Br	·	·	·	1%	·	·
NC(=O)c1ccc(NC(=O)COC(=O)c2c3c(nc4ccccc24)/C(=C\c2cccs2)CCC3)cc1	-54%	7.3µM*	-32%	?	-16%	-36%
COc1ccc(/C=N/c2c(-c3ccc(OC)cc3)nc3n2CCS3)cc1	9%	-13%	-4%	1.9µM*	2%	18%
Cc1cc(C)c(-c2csc(NC(=O)C3=COCCO3)n2)cc1C	·	?	13%	19µM*	1%	8%
COc1ccc(CCNC(=O)CCn2c(=O)c3cccn3c3ccc(F)cc32)cc1OC	·	·	·	-9%	·	·
O=C(Nc1ccccc1N1CCN(C(=O)c2ccc(Cl)cc2)CC1)c1ccc2c(c1)OCO2	?	16µM*	4%	2%	-6%	-5%
Cc1ccc(NCC(=O)c2ccc(C)cc2)cc1	·	?	28%	9.5µM*	?	29%
O=c1c2ccccc2cnn1-c1ccc(Br)cc1	2.8µM*	?	0.71µM*	3.4µM*	?	1.6µM*
Cc1ccc(CN2CCN(Cc3cccc4c3OCO4)CC2CCO)cc1 (stereo unspecified)	·	2%	-6%	1%	-3%	-2%
NS(=O)(=O)c1ccc(NC(=S)N2CCN(C(=O)C3CCCO3)CC2)cc1 (stereo unspecified)	·	-15%	16%	4.8µM*	-13%	0%
Cc1ccccc1-n1nnnc1SCC(=O)c1c(N)n(C2CC2)c(=O)[nH]c1=O	·	21µM*	-2%	4%	-3%	2%
COC(=O)c1ccc(-c2nc3ccccc3[nH]2)cc1	8.9µM*	?	0.71µM*	1.7µM*	?	0.5µM*
CCCCOc1ccc(-c2nc(-c3cccnc3)no2)cc1	13µM*	?	3.5µM*	4.3µM*	6.5µM*	2µM*
O=C(CS(=O)(=O)c1ccccc1)c1ccc2c(c1)OCCO2	-11%	?	2.8µM*	6µM*	?	2.8µM*
COc1ccccc1NC(=O)c1ccc(NC(=O)CSc2nncn2C)cc1	4%	-2%	-3%	-1%	0%	-2%
O=C(NC1CCCCC1)c1ccc(Cn2c(SCc3ccccc3F)nc3cccnc32)cc1	·	·	·	8.5µM*	·	·
SMILES	SMN2 splice up	ELG1 repair inh	NPC1 promoter act	FLuc counter	ELG1 genotox	Rab9 promoter act
O=C(O)c1ccc(S(=O)(=O)N[C@H](Cc2ccc(O)cc2)C(=O)O)cc1	·	·	-3%	0%	·	-6%
Cc1ccsc1CCN1C(=O)N(c2ccc(F)cc2)C(=O)C1CC(=O)Nc1ccccc1 (stereo unspecified)	8%	·	·	-14%	·	·
COc1ccc(-n2c(N)c(C(=O)NCc3ccco3)c3nc4ccccc4nc32)cc1OC	-15%	6.5µM*	-5%	-3%	10%	2%
Cc1nnsc1C(=O)NNc1ccc(C(C)(C)C)cc1	·	1%	1%	-3%	-5%	2%
CCOC(=O)c1[nH]cnc1C(=O)Nc1cccc(N)n1	16%	9.2µM*	4%	-2%	-6%	-1%
O=C(CCc1nnc(Cc2c[nH]c3ccccc23)o1)NC1CCCC1	·	0%	-8%	4%	0%	-3%
CC(=O)c1cccc(NC(=O)c2cccc3ccccc23)c1	·	20%	2%	?	0%[9.26 µM]	4%
CCOc1ccc(Cn2c(CNS(=O)(=O)c3ccc(C(C)(C)C)cc3)nc3cccnc32)cc1	·	·	·	-3%	·	·
O=C(c1ccco1)N1C(=O)c2cccc3cccc1c23	10µM*	20%	-4%	-1%	0%	-1%
COc1ccc(C(=O)Nc2ccc(Cl)c(Cl)c2)c(OC)n1	3.2µM*	?	3%	0.95µM*	?	?
COC(=O)c1ccc(NC(=O)c2ccc(NS(=O)(=O)c3cccc4cccnc34)cc2)cc1	·	-2%	1%	17µM*	4%	1%[1.84 µM]
COc1ccccc1C(=O)Nc1nc(N)n(-c2ccccc2)n1	-10%	?	2%	12µM*	2%	16%
CCOc1ccccc1-c1noc(CCCC(=O)Nc2cccc(C(F)(F)F)c2)n1	-20%	·	·	-13%	·	·
Cc1[nH]c2ccccc2c1C(=O)C(=O)Nc1ccc2c(c1)OCCO2	·	?	?	15µM*	17%	?
Cc1cc(NC(=O)Cc2ccccc2)no1	-22%	5%	-3%	2%	2%	-5%
COCCn1c(C)cc(C(=O)CSc2nnc3ccccn23)c1C	?	?	?	1.3µM*	0.58µM*	?
O=C(N/N=C/c1cccnc1)c1cc(-c2ccccc2OCc2ccccc2)n[nH]1	·	?	0%	-17%	-9%	-5%
Cc1ccc2nc(-c3ccc(N4C(=NC(=O)CCC(=O)O)SC5CS(=O)(=O)CC54)cc3)sc2c1 (stereo unspecified)	·	?	?	11µM*	?	4.5µM*
COc1cc(OC)cc(C(=O)NC2CCN(CC(=O)Nc3cccc4ccccc34)CC2)c1	2%	12µM*	-3%	4%	-8%	-3%
COc1ccc(-c2csc(-c3[nH]cnc3N)n2)cc1	?	25%	-5%	?	?	-1%
CN(CC(=O)Nc1ccc(F)cc1F)S(=O)(=O)c1ccc(C(=O)N2CCOCC2)s1	·	·	·	-5%	·	·
O=c1ccnc(SCCc2ccccc2)[nH]1	·	-1%	2%	-13%	2%	3%
Cc1oc(-c2nc3ccccc3n2C)cc1C(=O)c1ccccc1	1.6µM*	?	0.5µM*	0.38µM*	1.8µM*	0.32µM*
COc1ccc(C(=O)Nc2ccc3oc(-c4cccnc4)nc3c2)cc1OC	-15%	?	-2%	1%	-7%	-19%
Cc1cccc(C(=O)Nc2ccc(C(=O)OCc3cc(=O)n4nc(CC(C)C)sc4n3)cc2)c1	·	·	·	0%	·	·
